In PubChem BioAssay AID686996 (Broad Institute, 2013):
About 1,900 (0.54%) of roughly 350,000 compounds were called active.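 How the source made its calls: active means mean inhibition across replicates at least about 35%, with every replicate also reaching that limit (limit read from the data); inconclusive means only one of the two criteria met; inactive means neither criterion met.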 The list comes from a sample in which actives are over-represented; it also holds similar structures and randomly drawn compounds.

The compounds below were run against Caspase-6 (Homo sapiens) (UniProt P55212) (assay: inhibition of CASP6 peptide cleavage – biochemical, VEID-R110 fluorescence, single point, set 2, primary screen (AID 686996;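 further: 0% = median of neutral control wells and 100% = no fluorescence left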)). Details: purified caspase-6, Z-VEID-R110 cleavage fluorescence; at 12.5 µM; hits give high values.
Chain of Caspase-6 (Homo sapiens) (P55212 24-179 limits assumed): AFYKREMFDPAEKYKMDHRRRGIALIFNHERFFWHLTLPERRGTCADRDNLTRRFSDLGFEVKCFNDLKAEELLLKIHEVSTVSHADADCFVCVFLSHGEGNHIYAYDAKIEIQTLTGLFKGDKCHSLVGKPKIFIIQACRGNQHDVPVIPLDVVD
Chain of Caspase-6 (Homo sapiens) (P55212 194-293 limits assumed): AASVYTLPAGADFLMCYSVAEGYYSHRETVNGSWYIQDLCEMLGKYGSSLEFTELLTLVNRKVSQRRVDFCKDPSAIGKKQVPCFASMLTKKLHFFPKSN
In the case of `N#Cc1c(N2CCCCC2)nc(N)c2c(N)nc(SCC(=O)O)cc12`, the inhibition is reported as 43.3% (active).
With `Cc1noc(C)c1NC(=O)N(C)C[C@H]1Oc2c(NC(=O)c3nc4ccccc4s3)cccc2C(=O)N([C@@H](C)CO)C[C@@H]1C` the inhibition was -1.84% (inactive).
For `O=C(NC(=O)N1CCOCC1)c1ccccc1`, the inhibition was -0.559% (inactive).
`O=C(NC1=CC(=O)c2ccccc2C1=O)c1ccccc1` was tested, and the inhibition was 1.17% (inactive).
For `C[C@@H]1CN([C@@H](C)CO)C(=O)c2cc(NC(=O)Nc3cccc4ccccc34)ccc2O[C@@H]1CN(C)C(=O)NC1CCCCC1`, the inhibition was 0.662% (inactive).
`C[C@@H](O)C#Cc1ccc([C@H]2[C@@H](CO)N3CCCCN(S(=O)(=O)c4ccccc4)C[C@@H]23)cc1` was tested, and the inhibition was -3.52% (inactive).
`COc1ccc2c3c([nH]c2c1)[C@@H](CO)N(S(C)(=O)=O)CC31CN(CC2CC2)C1` was tested, and the inhibition was 0.799% (inactive).
With `COc1ccc(NC(=O)Nc2ccc3c(c2)C(=O)N([C@@H](C)CO)C[C@@H](C)[C@@H](CN(C)S(=O)(=O)c2ccc(C)cc2)OCCCC[C@H](C)O3)cc1` the inhibition was -2.65% (inactive).
With `C[C@H](CO)N1C[C@H](C)[C@H](CN(C)Cc2ccc(C(=O)O)cc2)Oc2ncc(-c3ccccc3)cc2C1=O` the inhibition was -1.47% (inactive).
For `O=S(=O)(c1ccccc1)N1[C@H](CO)[C@@H]2c3ccccc3NC[C@@H]21`, the inhibition was -2.35% (inactive).
For `CC(C)NC(=O)N(C)C[C@H]1Oc2ncc(C#CC3CC3)cc2C(=O)N([C@H](C)CO)C[C@@H]1C`, the inhibition was -0.116% (inactive).
In the case of `O=C(CCC(=O)c1ccccc1)NCc1cccc(C(F)(F)F)c1`, the inhibition is reported as -0.291% (inactive).
`Cc1ccc(S(=O)(=O)N(C)C[C@H]2Oc3ccc(NC(=O)Nc4cccc5ccccc45)cc3CC(=O)N([C@H](C)CO)C[C@H]2C)cc1` was tested, and the inhibition was -0.526% (inactive).
`O=C(CCc1nc2sc3c(c2c(=O)[nH]1)CCCC3)NCC(=O)Nc1ccccc1Br` was tested, and the inhibition was 36.7% (active).
With `O=C(Nc1ccncc1)c1ccc([N+](=O)[O-])cc1Cl` the inhibition was -0.931% (inactive).
In the case of `CCN1CCN(C(=O)C2CCN(S(=O)(=O)c3cc(Cl)ccc3Cl)CC2)CC1`, the inhibition is reported as -3.59% (inactive).
For `COc1c(O)cc2oc(-c3ccc(O)c(O)c3)cc(=O)c2c1O`, the inhibition was 39.1% (active).
With `Cc1cc(/C=N/Nc2ccc([N+](=O)[O-])cn2)c(C)n1-c1cccc(C(=O)O)c1` the inhibition was 40.7% (active).
In the case of `Cc1nc2ccccc2c(=O)n1-c1ccc(NS(=O)(=O)c2ccc(F)cc2F)cc1`, the inhibition is reported as 49.9% (active).
`Cc1cc(C=O)c(C)n1-c1ccc(NC2CCCCC2)c([N+](=O)[O-])c1` was tested, and the inhibition was -0.869% (inactive).
For `CC=Cc1ccc2n(c1=O)C[C@@H]1[C@@H](CO)[C@H](C(=O)N[C@H](C)c3ccccc3)N(C(=O)c3cnccn3)[C@H]21` (mixture of isomers), the inhibition was -3.98% (inactive).
`Cc1ccccc1-c1ccc2c(c1)O[C@@H](CN(C)Cc1ccncc1)[C@@H](C)CN([C@H](C)CO)S2(=O)=O` was tested, and the inhibition was 2.69% (inactive).
`Cc1noc(C)c1S(=O)(=O)N(C)C[C@@H]1Oc2ccc(NC(=O)Cn3cnnn3)cc2CC(=O)N([C@@H](C)CO)C[C@@H]1C` was tested, and the inhibition was 2.4% (inactive).
For `CN(C)C(=O)c1ccc(-c2ccccc2[C@H]2[C@@H](CO)N(C(=O)C3CCCCC3)[C@H]2C#N)cc1`, the inhibition was -0.604% (inactive).
In the case of `C[C@H](CO)N1C[C@H](C)[C@H](CN(C)C(=O)C2CCC2)Oc2ncc(C#CCc3ccccc3)cc2C1=O`, the inhibition is reported as -2.13% (inactive).
`COC(=O)c1cccc(NC(=O)c2cccc(N3C(=O)CCC3=O)c2)c1` was tested, and the inhibition was 45% (active).
`COc1ccc(Cl)cc1N(CC(=O)N1CCCCC1)S(C)(=O)=O` was tested, and the inhibition was 5.56% (inactive).
`COc1ccc(S(=O)(=O)N(C)C[C@H]2Oc3c(NC(=O)CCCCCC(=O)Nc4ccccc4N)cccc3C(=O)N([C@H](C)CO)C[C@H]2C)cc1` was tested, and the inhibition was -1.7% (inactive).
`C[C@@H]1CN([C@H](C)CO)C(=O)c2cc(-c3cccc(C#N)c3)cnc2O[C@H]1CN(C)C(=O)C1CCC1` was tested, and the inhibition was -1.37% (inactive).
In the case of `COc1ccc2c3c([nH]c2c1)[C@@H](CO)N(Cc1ccncc1)CC31CN(C(=O)CN(C)C)C1`, the inhibition is reported as -1.6% (inactive).
`COc1cccc(CNC(=O)[C@H]2CCCN2C(=O)[C@H]2CCCN2C(=O)C2CCCCC2)c1` was tested, and the inhibition was 5.61% (inactive).
In the case of `CCOc1ccc(CCN2C(=O)c3cccnc3C2=O)cc1OCC`, the inhibition is reported as 3.27% (inactive).
With `C[C@H](CO)N1C[C@H](C)[C@H](CN(C)C(=O)C2CCOCC2)Oc2ncc(-c3ccccc3F)cc2C1=O` the inhibition was -2.04% (inactive).
With `CO[C@H]1CN(C)C(=O)c2ccc(NC(=O)C3CC3)cc2OC[C@@H](C)N(Cc2ccc(F)cc2)C[C@@H]1C` the inhibition was 3.32% (inactive).
With `COc1ccccc1CCC(=O)OCC(=O)N1CCN(S(=O)(=O)c2ccc(C)cc2C)CC1` the inhibition was 0.558% (inactive).
In the case of `C#CCN1C(Cc2ccccc2)C(=O)O[C@H](C2CCCCC2)[C@@H]1/C=C/C1CC1` (stereo not given in full), the inhibition is reported as -4.1% (inactive).
In the case of `O=C(C1CCC1)N1CC[C@@H]2[C@H]1c1cc(C#Cc3ccc(F)cc3)ccc1N[C@@H]2CO`, the inhibition is reported as 1.04% (inactive).
With `Oc1c(Cl)cc(Cl)c(Cl)c1Cc1c(O)c(Cl)cc(Cl)c1Cl` the inhibition was 45.1% (active).
In the case of `CO[C@H]1CN(C)C(=O)c2cc(NC(=O)Nc3c(C)noc3C)ccc2OC[C@@H](C)N(CCC(F)(F)F)C[C@H]1C`, the inhibition is reported as -1.87% (inactive).
`COc1ccc(S(=O)(=O)Nc2cccc3c2O[C@H](CN(C)Cc2ccc4c(c2)OCO4)[C@H](C)CN([C@@H](C)CO)C3=O)cc1` was tested, and the inhibition was 0.634% (inactive).
In the case of `C[C@@H]1CN([C@@H](C)CO)C(=O)c2cccc(NC(=O)Nc3ccc4c(c3)OCO4)c2O[C@H]1CN(C)C(=O)Nc1cccc2ccccc12`, the inhibition is reported as -2.55% (inactive).
`COC(=O)CCCCC1=CCC2C(=O)C=C(O)C2C1` (stereo not given) was tested, and the inhibition was 70.5% (active).
`COCC#Cc1cnc2c(c1)C(=O)N([C@H](C)CO)C[C@H](C)[C@H](CN(C)C(=O)Nc1ccccc1OC)O2` was tested, and the inhibition was 0.658% (inactive).
In the case of `Cc1cc(/C=C2/SC(=O)N(CC(=O)N3CCCC3)C2=O)c(C)n1C`, the inhibition is reported as 1.51% (inactive).
With `Cc1ccc(S(=O)(=O)N2CCN(C(=O)COC(=O)CNC(=O)c3ccc(C(C)(C)C)cc3)CC2)c(C)c1` the inhibition was 53.3% (active).
For `C[C@H]1CN([C@@H](C)CO)S(=O)(=O)c2ccc(-c3ccncc3)cc2O[C@H]1CN(C)S(C)(=O)=O`, the inhibition was -2.14% (inactive).
With `C[C@@H]1CCCCO[C@H](CN(C)S(=O)(=O)c2cccs2)[C@H](C)CN([C@@H](C)CO)C(=O)c2cc(NC(=O)Nc3ccc4c(c3)OCO4)ccc2O1` the inhibition was -0.622% (inactive).
In the case of `CC(C(=O)Nc1ccc(O)c(C(=O)O)c1)N1C(=O)/C(=C/c2cccs2)SC1=S` (stereo not given), the inhibition is reported as 27.5% (inactive).
For `Cc1cc(/C=C2\SC(=O)N(C)C2=O)c(C)n1-c1cccc(C(=O)O)c1`, the inhibition was 39.2% (active).
With `COc1cccc(/C=C2\SC(=S)N(CCCC(=O)N3CCOCC3)C2=O)c1` the inhibition was -1.77% (inactive).
With `C[C@H]1CN([C@@H](C)CO)S(=O)(=O)c2ccc(C#Cc3ccccc3)cc2O[C@@H]1CN(C)C(=O)C1CC1` the inhibition was 2.82% (inactive).
`O=C(COC(=O)c1cnc(Cl)c(Cl)c1)NCc1ccco1` was tested, and the inhibition was 10.4% (inactive).
For `O=C1C=CCCN1C(=O)/C=C/c1ccc(F)cc1`, the inhibition was 6.28% (inactive).
For `COc1ccccc1C#Cc1cnc2c(c1)C(=O)N([C@@H](C)CO)C[C@H](C)[C@@H](CN(C)C(=O)CC1CC1)O2`, the inhibition was -4.85% (inactive).
For `C=CCn1c(=S)[nH]c2scc(-c3ccco3)c2c1=O`, the inhibition was 80.7% (active).
For `O=c1ccc2c(-c3ccccc3S(=O)(=O)O)c3ccc(O)c(O)c3oc-2c1O`, the inhibition was 87.7% (active).
For `O=C(O)CCn1c(O)c(C=C2N=c3ccccc3=N2)sc1=S`, the inhibition was 35.5% (active).
For `CC(C)c1nc(SCC(=O)Nc2cccc(C(=O)O)c2)c2c3c(sc2n1)CCCC3`, the inhibition was 9.4% (inactive).
In the case of `C[C@@H]1CCCCO[C@@H](CN(C)S(=O)(=O)c2ccccc2)[C@@H](C)CN([C@@H](C)CO)C(=O)c2cc(NS(=O)(=O)c3cn(C)cn3)ccc2O1`, the inhibition is reported as 2.27% (inactive).
For `C[C@H](O)C#Cc1ccc2c(c1)O[C@H](CN(C)Cc1cccnc1)[C@H](C)CN([C@H](C)CO)S2(=O)=O`, the inhibition was -2.82% (inactive).
`COc1ccccc1-c1cccc(-c2nc(C(=O)N3CCN(C)CC3)cc3c2[C@H](CCO)N([S@@](=O)C(C)(C)C)C3)c1` was tested, and the inhibition was -1.46% (inactive).
In the case of `Cc1nnc(SC(C)C(=O)Nc2ccc(S(=O)(=O)NC3CCCCC3)cc2)s1` (stereo not given), the inhibition is reported as 3.47% (inactive).
With `C[C@@H]1CN([C@@H](C)CO)C(=O)c2cc(NC(=O)Nc3ccc4c(c3)OCO4)ccc2O[C@@H](C)CCCCO[C@@H]1CN(C)S(=O)(=O)c1cccs1` the inhibition was -0.287% (inactive).
In the case of `Cc1ccc(S(=O)(=O)N2CCN(C(=O)COC(=O)c3c(C)cc(C)cc3C)CC2)c(C)c1`, the inhibition is reported as 0.238% (inactive).
For `CC(C)(C)[S@@](=O)N1Cc2cc(C(=O)O)nc(-c3cccc(-c4cccc(F)c4)c3)c2[C@H]1CCO`, the inhibition was -2.52% (inactive).
`CNC(=O)c1ccc(CN(C)C(=O)c2cc(C3CC3)nc3c2cnn3C(C)C)cc1` was tested, and the inhibition was 50.4% (active).
`N#Cc1c(C(F)(F)F)cc(-c2ccc(Cl)cc2)nc1SCC(=O)O` was tested, and the inhibition was -2.92% (inactive).
With `Oc1ccc(N=Cc2c(O)ccc3ccccc23)cc1` the inhibition was 36.4% (active).
`CCOc1ccc(CCNC(=O)Nc2ccccc2)cc1OCC` was tested, and the inhibition was -1.26% (inactive).
`CCOc1cc(C(=O)O)ccc1OCCOc1ccccc1` was tested, and the inhibition was 35.6% (active).
For `CC(C)NC(=O)Nc1ccc2c(c1)C(=O)N([C@@H](C)CO)C[C@H](C)[C@H](CN(C)C(=O)NC1CCCCC1)OCCCC[C@@H](C)O2`, the inhibition was 1.72% (inactive).
`Cc1n[nH]c(=O)nc1N/N=C/c1cccs1` was tested, and the inhibition was 0.991% (inactive).
`CO[C@H]1CN(C)C(=O)c2cc(NC(=O)Nc3cccc(F)c3)ccc2OC[C@@H](C)N(C)C[C@@H]1C` was tested, and the inhibition was -5.35% (inactive).
`C[C@H]1CN([C@@H](C)CO)S(=O)(=O)c2ccc(-c3cccc(C#N)c3)cc2O[C@H]1CN(C)C(=O)c1ccccc1` was tested, and the inhibition was 5.87% (inactive).
In the case of `COc1ccc(NC(=O)O[C@H]2[C@H](OC(=O)Nc3ccc4c(c3)OCO4)[C@@H](OC(=O)Nc3ccc4c(c3)OCO4)[C@@H](OC)O[C@@H]2CO)cc1`, the inhibition is reported as -3.42% (inactive).
